# Measurements published in the supplement of paper PMC12282887.
# ± gives the standard deviation of the averaged measurements.
# Experiments:
# Assay in all cases: promoter activity interaction Z-score (Lux/OD deviation from empty-vector control); higher = stronger promoter induction by the compound
# [1] = system: E. coli BW25113 acrABp lux reporter
# Summary of the method: (§1)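 E. coli BW25113 (wild type or marA, soxS or rob deletion) carrying low-copy luxCDABE promoter reporters grew in 40 µl LB Lennox in 384-well plates at 37°C. Each compound was tested at four 1:2 dilutions in biological duplicates. OD600 and luminescence were read every 30 min for 12 h. Areas were taken over 0–8 h (wild type) or 1–9 h (mutants), and wells below 10% of median growth area were removed. The score is the Z-transformed residual of growth-normalised luminescence fitted against the empty-vector control.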
# [2] = system: E. coli BW25113 micFp lux reporter
# Summary of the method: as §1
# [3] = system: E. coli BW25113 ompFp lux reporter
# Summary of the method: as §1
# [4] = system: E. coli BW25113 robp lux reporter
# Summary of the method: as §1
# [5] = system: E. coli BW25113 soxSp lux reporter
# Summary of the method: as §1
# [6] = system: E. coli BW25113 tolCp lux reporter
# Summary of the method: as §1
# [7] = 0.0081 µg/ml, genetic background: wild type
# [8] = 0.0081 µg/ml, genetic background: ΔmarA
# [9] = 0.0081 µg/ml, genetic background: Δrob
# [10] = 0.0081 µg/ml, genetic background: ΔsoxS
# [11] = 0.016 µg/ml, genetic background: wild type
# [12] = 0.016 µg/ml, genetic background: ΔmarA
# [13] = 0.016 µg/ml, genetic background: Δrob
# [14] = 0.016 µg/ml, genetic background: ΔsoxS
# [15] = 0.033 µg/ml, genetic background: wild type
# [16] = 0.033 µg/ml, genetic background: ΔmarA
# [17] = 0.033 µg/ml, genetic background: Δrob
# [18] = 0.033 µg/ml, genetic background: ΔsoxS
structure (smiles),measurement,setting,value
CC1(C)S[C@@H]2[C@H](/N=C/N3CCCCCC3)C(=O)N2[C@H]1C(=O)O [Mecillinam],promoter activity interaction Z-score,[1]; [7],0.0459 ± 0.4
same,promoter activity interaction Z-score,[1]; [8],1.25 ± 1.5
same,promoter activity interaction Z-score,[1]; [9],-0.273 ± 0.055
same,promoter activity interaction Z-score,[1]; [10],-0.522 ± 0.019
same,promoter activity interaction Z-score,[1]; [11],-0.377 ± 0.16
same,promoter activity interaction Z-score,[1]; [12],0.612 ± 0.15
same,promoter activity interaction Z-score,[1]; [13],-0.267 ± 0.022
same,promoter activity interaction Z-score,[1]; [14],-0.431 ± 0.57
same,promoter activity interaction Z-score,[1]; [15],0.0507 ± 0.0088
same,promoter activity interaction Z-score,[1]; [16],-0.755
same,promoter activity interaction Z-score,[1]; [17],0.113 ± 0.12
same,promoter activity interaction Z-score,[1]; [18],-0.499 ± 0.14
same,promoter activity interaction Z-score,[2]; [7],0.276 ± 0.25
same,promoter activity interaction Z-score,[2]; [8],0.207 ± 0.062
same,promoter activity interaction Z-score,[2]; [9],0.351 ± 0.025
same,promoter activity interaction Z-score,[2]; [10],-0.288 ± 0.15
same,promoter activity interaction Z-score,[2]; [11],0.194 ± 0.12
same,promoter activity interaction Z-score,[2]; [12],0.155 ± 0.054
same,promoter activity interaction Z-score,[2]; [13],0.474 ± 0.16
same,promoter activity interaction Z-score,[2]; [14],0.251 ± 0.044
same,promoter activity interaction Z-score,[2]; [15],0.824 ± 0.39
same,promoter activity interaction Z-score,[2]; [16],-0.211 ± 0.025
same,promoter activity interaction Z-score,[2]; [17],-0.0142 ± 0.33
same,promoter activity interaction Z-score,[2]; [18],0.562 ± 0.17
same,promoter activity interaction Z-score,[3]; [7],0.00268 ± 0.17
same,promoter activity interaction Z-score,[3]; [8],-0.0176 ± 0.4
same,promoter activity interaction Z-score,[3]; [9],-0.211 ± 0.62
same,promoter activity interaction Z-score,[3]; [10],-0.38 ± 0.044
same,promoter activity interaction Z-score,[3]; [11],-1.12 ± 0.37
same,promoter activity interaction Z-score,[3]; [12],-0.241 ± 0.0076
same,promoter activity interaction Z-score,[3]; [13],-0.807 ± 1.2
same,promoter activity interaction Z-score,[3]; [14],-0.124 ± 0.41
same,promoter activity interaction Z-score,[3]; [15],-1.28 ± 0.79
same,promoter activity interaction Z-score,[3]; [16],-0.894 ± 1.1
same,promoter activity interaction Z-score,[3]; [17],-1.44
same,promoter activity interaction Z-score,[3]; [18],0.0879 ± 0.27
same,promoter activity interaction Z-score,[4]; [7],0.327 ± 0.16
same,promoter activity interaction Z-score,[4]; [8],1.43 ± 0.17
same,promoter activity interaction Z-score,[4]; [9],-0.0357 ± 0.087
same,promoter activity interaction Z-score,[4]; [10],0.198 ± 0.16
same,promoter activity interaction Z-score,[4]; [11],-0.956 ± 0.2
same,promoter activity interaction Z-score,[4]; [12],0.379 ± 0.24
same,promoter activity interaction Z-score,[4]; [13],-1.19 ± 0.41
same,promoter activity interaction Z-score,[4]; [14],0.457 ± 1.5
same,promoter activity interaction Z-score,[4]; [15],-1.37 ± 0.12
same,promoter activity interaction Z-score,[4]; [16],-0.827 ± 0.15
same,promoter activity interaction Z-score,[4]; [17],-1.65
same,promoter activity interaction Z-score,[4]; [18],-1.03 ± 0.28
same,promoter activity interaction Z-score,[5]; [7],0.14 ± 0.081
same,promoter activity interaction Z-score,[5]; [8],0.149 ± 0.16
same,promoter activity interaction Z-score,[5]; [9],0.13 ± 0.12
same,promoter activity interaction Z-score,[5]; [10],0.171 ± 0.015
same,promoter activity interaction Z-score,[5]; [11],0.0658 ± 0.21
same,promoter activity interaction Z-score,[5]; [12],0.371 ± 0.073
same,promoter activity interaction Z-score,[5]; [13],0.0922 ± 0.097
same,promoter activity interaction Z-score,[5]; [14],0.495 ± 0.048
same,promoter activity interaction Z-score,[5]; [15],0.18 ± 0.061
same,promoter activity interaction Z-score,[5]; [16],0.154 ± 0.13
same,promoter activity interaction Z-score,[5]; [17],-0.163 ± 0.38
same,promoter activity interaction Z-score,[5]; [18],0.865 ± 0.22
same,promoter activity interaction Z-score,[6]; [7],0.00505 ± 0.64
same,promoter activity interaction Z-score,[6]; [8],-0.0513 ± 0.34
same,promoter activity interaction Z-score,[6]; [9],-0.155 ± 0.23
same,promoter activity interaction Z-score,[6]; [10],-0.674 ± 0.22
same,promoter activity interaction Z-score,[6]; [11],-0.967 ± 0.5
same,promoter activity interaction Z-score,[6]; [12],-0.771 ± 0.8
same,promoter activity interaction Z-score,[6]; [13],-1 ± 0.24
same,promoter activity interaction Z-score,[6]; [14],-0.0514 ± 0.98
same,promoter activity interaction Z-score,[6]; [15],-0.779 ± 2.4
same,promoter activity interaction Z-score,[6]; [16],-0.938
same,promoter activity interaction Z-score,[6]; [17],0.0896 ± 2.1
same,promoter activity interaction Z-score,[6]; [18],1.16 ± 0.64
